Source: the supplement of paper PMC4166925
± gives the standard deviation of the averaged measurements. Whole data set: some 33,000 sequences, median “E-score (dimensionless, -0.5 to 0.5)” near -0.049, cut for the highest 2% near 0.37. Only a selection was taken, and the highest values are over-represented in it overall.

tested on: T1, PmTbr T-box DNA-binding domain (GST fusion); assay: PBM E-score of 8-mer (E-score (dimensionless, -0.5 to 0.5)); Tbr is Tbrain of the sea star Patiria miniata (Pm) or the sea urchin Strongylocentrotus purpuratus (Sp); higher = stronger binding preference; conditions: the construct has about 5 more residues each side
T1 sequence: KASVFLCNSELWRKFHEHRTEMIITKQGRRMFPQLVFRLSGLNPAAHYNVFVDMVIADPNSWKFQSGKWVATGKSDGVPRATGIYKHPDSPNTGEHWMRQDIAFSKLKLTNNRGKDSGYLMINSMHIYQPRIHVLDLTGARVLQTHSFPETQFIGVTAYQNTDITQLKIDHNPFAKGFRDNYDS
Summary of the method: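 Using the Universal PBM Analysis Suite, every ungapped 8-mer received an enrichment E-score averaged over duplicate arrays. Probe intensities came from double-stranded Universal Agilent oligonucleotide arrays incubated with 200 nM GST-fused Tbr T-box DNA-binding domain in PBS (pH 7.5). That protein was expressed in BL21 E. coli at 20 °C and purified by glutathione affinity chromatography.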

In order of falling “PBM E-score of 8-mer” value:
1. AAGTGCGA  0.4835 ± 0.00061
2. AGGTGTAA  0.47639 ± 0.00041
3. GGTGCTAA  0.4753 ± 0.00081
4. ATGTGCGA  0.4691 ± 0.0032
5. ATGTGTCA  0.4653 ± 0.0037
6. AGGCGCGA  0.463 ± 0.0056
7. CACCTTAG  0.4473 ± 0.0023
8. ACGTGCGA  0.4433 ± 0.0027
9. AGGCGCTA  0.4421 ± 0.0025
10. ACAGGTGC  0.4412 ± 0.0022
11. GCAGGTGA  0.4392 ± 0.002
12. AAAGTGTG  0.435 ± 0.012
13. GGTGCTAC  0.434 ± 0.0055
14. AAAGTGTT  0.429 ± 0.014
15. GGCGCTAA  0.426 ± 0.0098
16. AAAGTGTC  0.4215 ± 0.0027
17. AGTGCTAA  0.421 ± 0.012
18. GTGTCGCA  0.415 ± 0.0083
19. AAAAGTGT  0.413 ± 0.015
20. GAGTGCGA  0.4088 ± 0.00055
21. GGGCGCGA  0.409 ± 0.02
22. AGGTGTAG  0.408 ± 0.0046
23. ACACTTTC  0.408 ± 0.0072
24. ACAGGTGA  0.406 ± 0.0049
25. TAGTGCGA  0.4056 ± 0.0024
26. ACACTTTG  0.404 ± 0.014
27. ATGTGTCG  0.402 ± 0.0094
28. AGGCGAGA  0.401 ± 0.011
29. AGGCGACA  0.3974 ± 0.0038
30. CACCTTAC  0.394 ± 0.0074
31. GTGTCGGA  0.394 ± 0.015
32. ATAGTGTG  0.393 ± 0.033
33. ACAAGTGT  0.391 ± 0.0052
34. CAGTGCGA  0.386 ± 0.019
35. CACCTTAA  0.385 ± 0.011
36. GGGTGTAA  0.385 ± 0.013
37. AGAGTGTC  0.385 ± 0.0076
38. CGTTCGCA  0.38 ± 0.037
39. CCAGGTGC  0.379 ± 0.014
40. AGTTCGCA  0.378 ± 0.0033
41. CGTGCTAA  0.378 ± 0.021
42. AACGCCTT  0.3747 ± 0.00064
43. ACAAGTGG  0.375 ± 0.017
44. CGCGCTAA  0.369 ± 0.0084
45. CACAAGTG  0.367 ± 0.0037
46. CTTCTCAC  0.365 ± 0.01
47. AGCGCTAA  0.362 ± 0.02
48. AACGCCTC  0.362 ± 0.007
49. AGTGCTAG  0.358 ± 0.0077
50. CATTCGCA  0.3497 ± 0.0027
51. GTGTGTCA  0.348 ± 0.02
52. GGCGCTAC  0.346 ± 0.037
53. GGGCGCTA  0.346 ± 0.018
54. TGTGCTAA  0.346 ± 0.02
55. AGAGTGTG  0.34 ± 0.01
56. CCAGGTGA  0.339 ± 0.023
57. ACACTTTA  0.338 ± 0.029
58. ATAGTGTC  0.335 ± 0.011
59. GGTTCGCA  0.334 ± 0.02
60. ACAGGTGG  0.331 ± 0.022
61. AGGTGTAT  0.328 ± 0.0044
62. CGGCGCGA  0.317 ± 0.034
63. CGAGTGTC  0.294 ± 0.018
64. CGTGCTAG  0.287 ± 0.027
65. GCGTGCGA  0.285 ± 0.02
66. TGGTGTAA  0.28 ± 0.011
67. AACGCCTA  0.279 ± 0.034
68. ACAAGTGA  0.277 ± 0.034
69. AGTGCTAC  0.276 ± 0.031
70. AGTGCTAT  0.27 ± 0.0047
71. AGGCGACG  0.268 ± 0.0026
72. TAGTGCAA  0.267 ± 0.055
73. CAGCGTGA  0.266 ± 0.0088
74. ATGTCGCA  0.254 ± 0.049
75. ACAGGTTA  0.252 ± 0.022
76. TAGTGCCA  0.249 ± 0.0097
77. ACAAGTGC  0.249 ± 0.005
78. TGCGCTAA  0.247 ± 0.036
79. AATTGGCA  0.247 ± 0.036
80. AGGCGCGG  0.242 ± 0.019
81. CGGCGCTA  0.239 ± 0.033
82. ACAGTGTC  0.238 ± 0.0038
83. GGGTGGGA  0.237 ± 0.011
84. AAAGTGGC  0.234 ± 0.005
85. CGAAATCG  0.231 ± 0.046
86. CTGTCGCA  0.224 ± 0.064
87. AAAGTGAG  0.219 ± 0.048
88. AGGTGTAC  0.218 ± 0.043
89. CTGTGTCA  0.216 ± 0.027
90. AAAAGTGA  0.197 ± 0.059
91. GGGCGAGA  0.194 ± 0.052
92. ACGTGCGG  0.191 ± 0.05
93. ACTGCAGT  0.185 ± 0.034
94. CGTGCTAC  0.185 ± 0.0064
95. ACTGCTGA  0.181 ± 0.035
96. TCGCTTCA  0.177 ± 0.02
97. TTAGCAAA  0.173 ± 0.064
98. CGCACTCA  0.161 ± 0.074
99. AGGTTGTG  0.16 ± 0.052
100. CGCGCTAG  0.159 ± 0.019
101. AGGCGCGC  0.152 ± 0.021
102. AGAATCTA  0.151 ± 0.0012
103. AAGTGCGT  0.149 ± 0.039
104. AAAGTGTA  0.147 ± 0.057
105. AAGTGCGC  0.138 ± 0.026
106. ATGTGCGC  0.138 ± 0.0009
107. ATATGTCG  0.134 ± 0.029
108. CGGTGTAG  0.134 ± 0.1
109. CGGTGTAA  0.131 ± 0.037
110. ACAAGTAT  0.112 ± 0.028
111. CGGGCCCG  0.108 ± 0.013
112. AAAAGTGG  0.107 ± 0.0099
113. AAAGTGGT  0.106 ± 0.042
114. CCACTTTC  0.104 ± 0.06
115. GCAGGTCA  0.103 ± 0.027
116. ACAAGTCT  0.103 ± 0.044
117. CTGTCGGA  0.101 ± 0.044
118. ATGTGTCC  0.0956 ± 0.026
119. CACGGGTC  0.0871 ± 0.051
120. AGTGCTGC  0.0868 ± 0.0037
121. GGTGCTTA  0.0849 ± 0.048
122. GAGTGCAA  0.0826 ± 0.02
123. AAACTACT  0.0819 ± 0.0066
124. ATGTGCGG  0.0803 ± 0.028
125. ACAGGTCC  0.0798 ± 0.068
126. ACAGTTAG  0.0702 ± 0.027
127. CGTTCGCC  0.0701 ± 0.066
128. AGAGTTGA  0.0684 ± 0.016
129. AGTTCGCC  0.0555 ± 0.091
130. AGAGTGTA  0.0538 ± 0.058
131. CAACGTCA  0.0459 ± 0.035
132. TACTACGA  0.0382 ± 0.023
133. GAATTCCC  0.0309 ± 0.029
134. CCATCAGG  0.0307 ± 0.054
135. CAAATGTC  0.0249 ± 0.12
136. CCCTCTGC  0.0209 ± 0.072
137. ATAGTGTA  0.0192 ± 0.0016
138. GGGGGCGA  0.01664 ± 0.00016
139. CGAAGGGA  0.00651 ± 0.088
140. CGACCAAC  0.00547 ± 0.043
141. CGAAAAAA  0.00041 ± 0.062
142. AACCTTAC  -0.000525 ± 0.043
143. ACTCTTTC  -0.00346 ± 0.013
144. CTTCGATA  -0.00351 ± 0.034
145. AAAGTCCG  -0.00454 ± 0.029
146. AGACTTTG  -0.00767 ± 0.055
147. AAGCGATG  -0.00845 ± 0.0036
148. GCAGGGTA  -0.0138 ± 0.034
149. GGGTGTAC  -0.0259 ± 0.052
150. GAGTGCGC  -0.0278 ± 0.044
151. ATATTCTC  -0.0331 ± 0.008
152. CAGTGCGG  -0.0389 ± 0.1
153. GTCCATGA  -0.052 ± 0.031
154. CATCAAAG  -0.0524 ± 0.035
155. ACCTCAAC  -0.0545 ± 0.07
156. ATGTCGGA  -0.0551 ± 0.054
157. CGAGTTAG  -0.0558 ± 0.052
158. CGGAAAAA  -0.0583 ± 0.12
159. CCTTTCGA  -0.06 ± 0.02
160. CAGTGCGC  -0.0646 ± 0.032
161. AAGTCATA  -0.0653 ± 0.022
162. GATTGCCC  -0.0679 ± 0.024
163. ACCATTGG  -0.068 ± 0.046
164. AGCAGCGA  -0.0709 ± 0.041
165. ATCTTAGA  -0.0793 ± 0.081
166. CTTAAGGC  -0.0813 ± 0.065
167. GACCCTTA  -0.0822 ± 0.0071
168. GCAGGTAA  -0.0867 ± 0.05
169. CAATCTAC  -0.0883 ± 0.0018
170. AACCTTAG  -0.0923 ± 0.0088
171. GCGCAGGA  -0.0924 ± 0.067
172. CAAGGGGC  -0.095 ± 0.021
173. CCCCAGAG  -0.096 ± 0.018
174. CCGCCCAA  -0.101 ± 0.091
175. TTGGGAAA  -0.102 ± 0.057
176. CTGTGGAC  -0.104 ± 0.0043
177. CCAGGTAC  -0.105 ± 0.1
178. ATAACCAA  -0.112 ± 0.038
179. GGTGCTCA  -0.112 ± 0.025
180. CCAGGTCC  -0.114 ± 0.039
181. AGCAGCAA  -0.118 ± 0.011
182. GATAGGCA  -0.121 ± 0.014
183. CTCCTTGC  -0.127 ± 0.067
184. AATTCTAA  -0.128 ± 0.086
185. CGACGGGA  -0.129 ± 0.036
186. ATGAATCA  -0.129 ± 0.0053
187. AGGCGACC  -0.13 ± 0.17
188. ATTGCCTA  -0.134 ± 0.077
189. GACCTTAA  -0.136 ± 0.0073
190. AAAACGGG  -0.146 ± 0.0023
191. GATATCCC  -0.147 ± 0.05
192. CACTAGGG  -0.15 ± 0.031
193. AGTCATCG  -0.153 ± 0.0094
194. ATGGGCTC  -0.154 ± 0.16
195. AAATTCTT  -0.155 ± 0.029
196. AGTAGAGA  -0.165 ± 0.0094
197. TCGAAAGA  -0.172 ± 0.05
198. ATGTTTCA  -0.174 ± 0.074
199. ATCAACGG  -0.182 ± 0.042
200. CGGTTTGA  -0.1932 ± 0.0019
201. CCCCTTAG  -0.195 ± 0.0038
202. ACAGCCTC  -0.206 ± 0.14
203. AACCTTAA  -0.209 ± 0.044
204. CCCACATA  -0.214 ± 0.08
205. TAGGTTAA  -0.216 ± 0.0052
206. ACGTAATA  -0.234 ± 0.071
207. ATATGGCC  -0.235 ± 0.066
208. CGGATGCC  -0.239 ± 0.09
209. CTTAGGAA  -0.24 ± 0.011
210. AGGCGAGC  -0.25 ± 0.068
211. GCTCTATA  -0.25 ± 0.048
212. AGGACCAC  -0.253 ± 0.12
213. TATGAGAA  -0.274 ± 0.048
214. CCGCTGAA  -0.279 ± 0.04
215. ATATACGA  -0.298 ± 0.059
216. GACCTTAC  -0.313 ± 0.028
217. AGTTCTGC  -0.332 ± 0.0036
218. ATGCAATA  -0.341 ± 0.0082
219. GAAGCTCC  -0.342 ± 0.041
